KKLEB tox = counter-screen for CF NF-kB inhibitors: cytotoxicity; KKLEB CF airway cells viability, ATPlite luminescence, overnight; hits give low values; cells stimulated with P. aeruginosa culture filtrate; activity change (cytotoxicity), % at 5 µM; hit rate 0.36% among 360,000; AID 602141;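 active means corrected activity change at or below -50% at 5 µM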
Shn3 inh set2 = inhibitors of Schnurri-3 3'UTR reporter in osteoblasts. Clone20 osteoblast Shn3 3'UTR firefly luciferase, 24 h. inhibition, % at 12.5 µM. hit rate 0.52% among 360,000;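 active means mean inhibition of at least 75% with every replicate also reaching 75%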;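 further: 0% = median of neutral control wells and 100% = pilot-screen positive control compound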
CF NFkB inh = inhibitors of cystic fibrosis induced NF-kB | KKLEB NF-kB-GFP reporter, PAF-induced, GFP fluorescence overnight | inhibition, % at 5 µM | hit rate 0.86% among 360,000 | AID 588850;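 active means at least 50% inhibition at 5 µM, scaled per plate between neutral and stimulator controls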;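 further: PAF is a Pseudomonas aeruginosa culture filtrate used as stimulus; plate controls were PAF-stimulated DMSO wells for no effect and unstimulated DMSO wells for full effect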
HIF-2a inh = inhibitors of HIF-2a; AID 624352; hit rate 0.72% among 360,000; 786-0 RCC cells HIF-2a reporter, luciferase luminescence, overnight; inhibition, % at 18.8 µM;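 active means inhibition of the luminescence signal of 40% or more relative to plate controls, in a single-dose primary screen at 18.75 µM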
TRPM1 prom inh = inhibitors of MITF-driven TRPM1 promoter in melanoma cells | SK-MEL-5 TRPM1 promoter luciferase, 24 h | inhibition, % at 12.5 µM | hit rate 0.83% among 330,000 | AID 488899;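 active means mean inhibition across replicates of 60% or more, whatever share of single replicates reaches that level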
Peg3 promoter = reduces Peg3 promoter-driven luciferase expression in HeLa; HeLa PEG-Prom luciferase reporter, luminescence, overnight; inhibition, % at 20 µM; hit rate 1.7% among 360,000; AID 588405;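 active means inhibition of at least 50% at 20 µM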
An asterisk follows results filed as active; ? = inconclusive; · = no result shown; ! = repeats disagree. The list is not random: actives were taken first. Their share in the collection is about 2.8%.

SMILES	KKLEB tox	Shn3 inh set2	CF NFkB inh	HIF-2a inh	TRPM1 prom inh	Peg3 promoter
O=C1C2C3C=CC(C4CC34)C2C(=O)N1/N=C/c1ccc(-c2ccc([N+](=O)[O-])cc2)o1 (stereo not given)	-6	-7	-7	4	19	-2
Fc1ccc(NC(=S)N2CCCN(c3ccc(C(F)(F)F)cn3)CC2)c(F)c1	-4	89*	20	-1	42	-2
CCN1CCc2c(sc(NC(=O)c3cc4ccccc4cc3OC)c2C(N)=O)C1	-17	20	-16	26	37	110*
CC(C)c1ccc(/C=C/C2=NNC(=O)CC2)cc1	-9	4	1	-166	9	-243
CCCCNC(=S)N(CCN(C)C)Cc1cc2cc3c(cc2[nH]c1=O)OCCO3	-3	-3	2	13	9	5
OC(c1cc(C(F)(F)F)nc2c(Cl)cc(Cl)cc12)C1CCCCN1 (stereo not given)	-4	4	6	3	-10	109*
CNC[C@H](CC1CCCCC1)NC[C@H](CO)NCC1(c2ccccc2)CC1	-11	1	-8	3	66*	-19
CC1CCC(C(C)C)C(OC(=O)Cn2c(-c3ccccc3)[n+](C)c3ccccc32)C1 (stereo not given)	-54*!	86*!	55*!	-2	87*	65*
CCCNc1nc2c(c(=O)n(C)c(=O)n2C)n1Cc1cccc(C)c1	-5	96*	-7	13	14	12
O=C(/C=C/c1ccccc1O)c1ccco1	3	-10	14	-16	-5	10
Cc1ccc(S(=O)(=O)Nc2ccc(Br)cc2C(NCC(=O)O)c2ccccc2)cc1 (stereo not given)	8	3	24	20	16	10
COC(=O)[C@@]1(Cc2ccccc2)[C@@H]2C(=CC(=O)[C@H]2CC(=O)C(=O)N(C)C)CN1C(=O)c1ccccc1	14	38	14	68*	47	9
COc1ccc(OC)c(C=NNC(=O)c2ccccc2NS(=O)(=O)c2cccs2)c1	-15	3	6	5	6	9
CCOC(=O)c1sc(Nc2nc3cc4c(cc3s2)OCO4)cc1C	-4	23	10	-273	-30	-210
Cc1ccc(NC(=O)c2cc(S(=O)(=O)NCCC3=CCCCC3)ccc2F)cc1F	-4	92*	0	-3	15	24
CC=Cc1cc(OC)c2c(c1)C(C)C(c1ccc(O)c(OC)c1)O2 (stereo not given)	-7	3	9	-14	15	13
N#CC(c1ccc(O)cc1)N1CCN(C(C#N)c2ccc(O)cc2)CC1 (stereo not given)	1	15	-8	7	-2	-16
O=C(COC(=O)/C=C/C(=O)OCC(=O)NC12CC3CC(CC(C3)C1)C2)NC12CC3CC(CC(C3)C1)C2	-16	61	41	29	76*	103*
C[C@@H]1C[C@H]2[C@@H]3C[C@H](F)C4=CC(=O)C=C[C@]4(C)[C@@]3(Cl)[C@@H](O)C[C@]2(C)[C@H]1C(=O)COC(=O)C(C)(C)C	4	9	69*	22	-16	6
COc1cc2c(=O)n(CC3CCCO3)c(=O)n(CC(=O)Nc3ccccc3)c2cc1OC (stereo not given)	-12	5	16	-4	0	14
Cc1cc(O)c2c(c1O)C(=O)[C@]13C(=C2O)C(=O)[C@@H]2[C@@H](O)[C@H]1[C@@H]1[C@H](O)[C@H]3C(=O)C3=C(O)c4c(O)cc(C)c(O)c4C(=O)[C@]312	-19	92*	53*	-21	?	30
CC(C)c1ccc(NC(=O)CCN2C(=O)[C@@H]3Cc4ccccc4CN3C2=O)cc1	-16	15	10	-11	1	0
O=C(Nc1c(F)cccc1F)c1cnc(N2CCN(c3ccccn3)CC2)c2ccccc12	-5	43	-27	-8	30	73*
Cc1ccc(-c2cc(N)n[nH]2)cc1	-3	0	9	-74	-4	-1
O=C1C(Nc2ccccc2)=C(N2CCCCC2)C(=O)c2ccccc21	4	6	16	-1	75*	34
SMILES	KKLEB tox	Shn3 inh set2	CF NFkB inh	HIF-2a inh	TRPM1 prom inh	Peg3 promoter
CCc1nnc(NC(=O)CSc2ncnc3c2oc2ccccc23)s1	-11	2	17	13	14	44
CCOC(=O)c1nc(NNC(=O)c2ccc([N+](=O)[O-])cc2)sc1C	9	31	-10	-20	27	68*
c1ccc(C[n+]2cccc3c4ccccc4ccc32)cc1	0	20	-13	6	62*	16
COc1cc(NC(=O)COc2ccccc2Cl)ccc1NC(=O)c1cccs1	-6	9	16	-164	-40	-50
Cc1ccc(C(=O)COC(=O)c2nc(Cl)ccc2Cl)cc1	8	-12	-5	13	5	-3
COc1ccc(/C=N/OCC(=O)N=Nc2c(O)[nH]c3ccc(Br)cc23)cc1OC	0	8	5	4	12	4
CC(C)N(C(=O)N1CCN(c2ccnc3cc(Cl)ccc23)CC1)C(C)C	-3	21	3	20	4	54*
O=C(NNC(=O)C12CC3CC(CC(C3)C1)C2)c1ccccn1	-9	-15	23	0	49	60*
CCC(CC)CN1CCN=C1Nc1ccccc1	20	1	-19	4	1	-8
CCNC(=S)N1N=C2c3ccccc3CCC2C1c1ccc(F)cc1 (stereo not given)	-8	12	18	7	·	27
Clc1ccc(-n2nnnc2Sc2ncnc3sccc23)cc1	-10	56	83*	93*	66*	108*
NS(=O)(=O)c1ccc(CCNCc2ccccc2OCc2ccc(Cl)cc2)cc1	0	61	14	-2	3	87*
COC(=O)[C@@]1(Cc2ccc(F)cc2)[C@H]2c3cc(C(=O)N(C)C)n(CCF)c3C[C@H]2CN1C(=O)c1ccccc1	·	·	·	19	·	·
Cc1ccc(NC(=O)c2ccccc2)cc1	-17	-75	12	-225	-74	-307
Cn1cnc([N+](=O)[O-])c1S(=O)(=O)c1cccc(Cl)c1	-54*	-13	36	35	18	111*
CC1(C)CSC(=NCc2ccccc2)N1C(=O)c1cccc([N+](=O)[O-])c1	2	6	0	-1	-10	18
O=C(Nc1nc(-c2ccccn2)cs1)c1ncc(Cl)c(Cl)c1Cl	-5	10	2	2	13	69*

Assay outcomes (PubChem BioAssay)
